Source: PubChem BioAssay (National Center for Advancing Translational Sciences (NCATS))
SW480 rerep – induces DNA re-replication in SW480 colon adenocarcinoma cells. SW480 DNA re-replication, Hoechst DNA content imaging, 48 h. Potency, µM (series often up to 46.1 µM), hits mostly activators. actives 1.8% (n = 340,000); further: nearly all actives have a fitted effect of over 55% in size
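Cells (250 per well) received 23 nL compound or DMSO by pin tool and were kept 48 hr at 37 C, 5% CO2. Nuclei were then stained with Hoechst for 40 min and scanned for DNA content.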
D3 antag – D3 dopamine receptor (human) antagonism | AID 652054 | D3R cells, DiscoveRx beta-arrestin luminescence, antagonist mode; active compounds read low | actives 2.5% (n = 360,000) | P35462 | max response, negative = inhibition, %; in the data active means max response below about -50%; inconclusive means no clear call, values can overlap the other calls
Target sequence (P35462 whole entry, looked up): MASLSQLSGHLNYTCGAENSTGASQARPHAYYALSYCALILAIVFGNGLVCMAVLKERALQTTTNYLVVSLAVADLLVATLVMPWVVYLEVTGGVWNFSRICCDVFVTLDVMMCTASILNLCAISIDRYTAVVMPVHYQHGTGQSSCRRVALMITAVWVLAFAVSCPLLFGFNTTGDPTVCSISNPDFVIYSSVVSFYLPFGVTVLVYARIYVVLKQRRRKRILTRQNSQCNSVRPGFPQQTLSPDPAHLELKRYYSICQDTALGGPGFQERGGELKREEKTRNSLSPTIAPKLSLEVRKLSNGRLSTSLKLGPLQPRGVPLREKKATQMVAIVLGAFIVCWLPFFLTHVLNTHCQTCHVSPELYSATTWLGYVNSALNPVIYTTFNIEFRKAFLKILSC
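Cells expressing the human receptor were seeded at 1500 cells/well, incubated overnight at 37 degrees C in 5% CO2, then exposed to library compounds with dopamine controls for 90 minutes at 37 degrees C before luminescent detection.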
KB-3-1 cytotox – KB-3-1 parental cell cytotoxicity. actives 1.4% (n = 400,000). KB-3-1 viability, CellTiter-Glo ATP luminescence, 72 h. Potency, µM (series often up to 46.1 µM), most hits filed as cytotoxic; further: nearly all actives have a fitted effect of over 60% in size
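Screening of KB-3-1 cells (DMEM, 10% FBS, phenol-red free) ran from lowest to highest compound concentration; after 72 h at 37 °C viability was read luminescently and curves fitted.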
KB-V1 cytotox – kills drug-selected multidrug resistant KB-V1 cells; actives 3.4% (n = 400,000); Potency, µM (top dose mostly 46.1 µM), actives largely listed as cytotoxic; KB-V1 MDR cells viability, CellTiter-Glo, 72 h; further: nearly all actives have a fitted effect of over 60% in size
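Cytotoxicity via CellTiter-Glo luminescence after 72 h compound exposure at 37 degrees C. Cells: drug-selected KB-V1 line, DMEM phenol-red free plus 10% FBS. Compounds tested at multiple concentrations; normalized data fitted to concentration-effect curves.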
MCF10A rereplic – induces DNA re-replication in MCF 10a normal breast cells | AID 624296 | MCF 10A DNA re-replication, Hoechst nuclear intensity, 48 h | actives 2.9% (n = 350,000) | Potency, µM (titrated, usually from 46.1 µM), actives largely listed as activators; further: nearly all actives have a fitted effect of over 50% in size
D3 ag – activates the human D3 dopamine receptor; actives 0.58% (n = 410,000); P35462; D3R DiscoveRx beta-arrestin cells, luminescence, 90 min; AID 652048; max activation, %; in the data active means max activation above about 30%
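Agonist-mode cell screen: cells plated at 1500/well and incubated overnight at 37 °C, then exposed to library compounds for 90 min at 37 °C. Detection reagent was added for 30–60 min at room temperature, and luminescence was read.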
Each line names hits and unclear results; the compound was inactive in the other large screens. This is a sample that favours compounds with a hit; in the whole collection about 8.9% have one here. Unless noted, the call rests on the fitted dose curve; in most records, active means well fitted curve in the direction sought with a large enough effect; inconclusive means small, poorly fitted or top-dose-only effect, or another doubt; inactive means no such curve, though single readings can be large; an effect the other way counts as inactive or inconclusive.

Cc1cc(-c2ccc(C)c(S(=O)(=O)N3CCC(C)CC3)c2)on1	KB-V1 cytotox inconclusive (no result: SW480 rerep, D3 antag, MCF10A rereplic)
O=C(NC[C@@H]1CCCO1)c1cccc2c1C(=O)c1ccc(Cl)cc1S2(=O)=O	none
CC(=O)Nc1nonc1-c1nnc(SCC(=O)Nc2cc(C)cc(C)c2)n1-c1ccccc1	none (no result: SW480 rerep, D3 antag, MCF10A rereplic)
COc1ccccc1C(C)NCC(=O)Nc1c(F)cccc1F (stereo not drawn)	D3 antag -56
C/C1=C2N=C(/C=C3N=C(/C(C)=C4\[N-][C@@](C)([C@@H]5N=C1[C@](C)(CCC(=O)NCC(C)OP(=O)(O)O[C@H]1[C@@H](O)[C@@H](n6cnc7cc(C)c(C)cc76)O[C@@H]1CO)[C@H]5CC(N)=O)[C@@](C)(CC(N)=O)[C@@H]4CCC(N)=O)[C@@](C)(CC(N)=O)[C@@H]\3CCC(N)=O)C(C)(C)[C@@H]/2CCC(N)=O.CC(=O)O.[Co] (stereo partly drawn)	none (no result: SW480 rerep, D3 antag, KB-3-1 cytotox, KB-V1 cytotox, MCF10A rereplic)
Oc1cc(CNC2CCCCC2)c(O)cc1CNC1CCCCC1	SW480 rerep inconclusive
CCOc1ccc(NC(=O)Cn2c(=O)n(Cc3ccccc3)c(=O)c3sc4ccccc4c32)cc1	none (no result: SW480 rerep, D3 antag, KB-3-1 cytotox, KB-V1 cytotox, MCF10A rereplic)
Cc1ccc(S(=O)(=O)N(C)C)cc1NC(=O)CSc1nc2ccccc2[nH]1	KB-V1 cytotox 15µM, MCF10A rereplic inconclusive
COc1ccc(N2CCN(CCNC(=O)c3ccc4c(c3)[nH]c(=S)n3c5ccccc5nc43)CC2)cc1	SW480 rerep 7.31µM
ON/C=N/C(=S)Nc1ncc(C(F)(F)F)cc1Cl	KB-V1 cytotox inconclusive
CC1CCc2nc3ncn(Cc4ccc(Cl)cc4)c(=O)c3cc2C1 (stereo not drawn)	none (no result: SW480 rerep, D3 antag, MCF10A rereplic)
CC(C)(C)OC(=O)NCCCC[C@H](NC(=O)c1[nH]cnc1C(=O)Nc1ccc(CNC(=O)OC(C)(C)C)cc1)C(=O)OC(C)(C)C	MCF10A rereplic 4.11µM
CCOC(=O)CN(C(=O)CSc1nnc(CNc2ccc(F)cc2)n1C)c1ccccc1	none
CCOc1ccc(NC(C)c2cc(Cl)ccc2O)cc1 (stereo not drawn)	D3 antag -52.3
Cc1ccccc1S(=O)(=O)N1[C@@H](c2ccc(Cl)cc2)C(C(=O)O)=CC[C@H]1c1ccc(Cl)cc1	MCF10A rereplic 16µM
Cc1ccc(C(=O)CN(Cc2ccccc2)C2=NCCS2)cc1	KB-V1 cytotox 16µM
Cc1ccc(OCCC(=O)Nc2ccc(F)c(Cl)c2)cc1	none
COc1ccc(/C=C/c2ccccc2)cc1[C@H]1[C@H]2C=CC[C@@H](C)[C@@H]2C(=O)N1Cc1ccccc1	D3 antag -53, KB-3-1 cytotox inconclusive
Cc1cccc(NC(=S)N/N=C/c2cccn2Cc2ccc(F)cc2)c1	KB-V1 cytotox inconclusive, MCF10A rereplic 8.2µM
Cc1cc(-c2nc3cccnc3s2)ccc1NS(=O)(=O)c1cccs1	SW480 rerep inconclusive, MCF10A rereplic 5.8µM
CCN(CC)c1ccc(/C=C/c2ccncc2)cc1	KB-3-1 cytotox 0.52µM (no result: SW480 rerep, D3 antag, MCF10A rereplic, D3 ag)
COC(=O)[C@@]12C[C@@H](CC(=O)NCc3cccc(C(F)(F)F)c3)C(=O)N(Cc3ccc4c(c3)OCO4)C1=CCC(C)(C)C2	D3 antag inconclusive, KB-3-1 cytotox inconclusive, KB-V1 cytotox 21µM (no result: SW480 rerep, MCF10A rereplic)
O=C(Nc1ccccc1N1CCN(C(=O)c2ccccc2)CC1)c1cc(Br)ccc1Cl	SW480 rerep inconclusive, KB-3-1 cytotox inconclusive, KB-V1 cytotox 23µM
C[C@@]12C(=O)Nc3ccccc3C(=O)N1[C@H]1c3cc(Cl)ccc3OC[C@@H]1[C@@H]2c1ccccc1	SW480 rerep inconclusive, D3 antag inconclusive, KB-3-1 cytotox inconclusive, KB-V1 cytotox inconclusive, MCF10A rereplic 7.3µM
CC1=C(C(=O)OC2CCCC2)C(c2ccc(C)o2)C2=C(CC(c3cccs3)CC2=O)N1 (stereo not drawn)	SW480 rerep inconclusive, KB-V1 cytotox 20.6µM, MCF10A rereplic inconclusive
COc1ccc(C2CC(c3ccc(C(F)(F)F)cc3)=NN2c2ccc(S(N)(=O)=O)cc2)cc1 (stereo not drawn)	SW480 rerep 0.517µM, KB-3-1 cytotox inconclusive, MCF10A rereplic inconclusive
CC(C)C(=O)NC(c1ccco1)c1ccc2cccnc2c1O (stereo not drawn)	SW480 rerep 3.7µM, KB-3-1 cytotox 4.1µM, KB-V1 cytotox 4.6µM, MCF10A rereplic inconclusive
O=S(=O)(NNc1ncc(C(F)(F)F)cc1Cl)c1ccc(F)cc1F	none
CCOc1ccccc1Nc1nc2ccccc2c2nncn12	none (no result: SW480 rerep, D3 antag, MCF10A rereplic)
Cc1ccc(S(=O)(=O)N(CC(=O)Nc2cccnc2)c2cccc(Br)c2)cc1	SW480 rerep inconclusive, KB-3-1 cytotox inconclusive, KB-V1 cytotox inconclusive, MCF10A rereplic inconclusive
Cc1ccc(-c2cc(C(=O)NCC3CCCO3)no2)cc1 (stereo not drawn)	none
O=C(CC(c1cccs1)N1Cc2ccccc2C1=O)Nc1ccccc1F (stereo not drawn)	none (no result: SW480 rerep, D3 antag, MCF10A rereplic)
CCCc1ccc(OCC(O)CN2CCN(c3ccccc3)CC2)cc1 (stereo not drawn)	SW480 rerep inconclusive, D3 antag inconclusive, KB-3-1 cytotox inconclusive, KB-V1 cytotox inconclusive, MCF10A rereplic inconclusive, D3 ag 68.0
